This note sets out measurements from paper PMC5540273 (PLoS ONE, 2017).

Molecules are shown by their SMILES. Several values for one entry are separate records, joined by “and”; a condition that tells them apart may be missing. Identical values can stand only once. Like-named read-outs stand apart in the source and are kept apart here.

Test [1] deals with LYN. Particulars: concentration: 1 μM, replicates: in singlicate; n = 1.
Test [2] has as its system T1, LZK.
T1 construct: gene MAP3K13
As to conditions: concentration: 1 μM, replicates: in singlicate; n = 1.

In test [3] the test system is MAK. As to conditions: n = 1.
Test [4] deals with MAP3K15. As to conditions: n = 1.
For test [5], the system named is MAP3K1. As to conditions: n = 1.
For test [6], the system named is MAP3K2. Particulars: n = 1.
Test [7] concerns MAP3K3. Particulars: concentration: 1 μM, replicates: in singlicate; n = 1.
The subject of test [8] is MAP3K4. As to conditions: n = 1.
Test [9] has as its system MAP4K2. As to conditions: concentration: 1 μM, replicates: in singlicate; n = 1.
In test [10] the test system is MAP4K3. Particulars: n = 1.
The test system of test [11] is MAP4K4. Particulars: concentration: 1 μM, replicates: in singlicate; n = 1.
Test [12] relates to MAP4K5. As to conditions: concentration: 1 μM, replicates: in singlicate; n = 1.
Test [13] relates to MAPKAPK2. As to conditions: n = 1.
The test system of test [14] is MAPKAPK5. Particulars: concentration: 1 μM, replicates: in singlicate; n = 1.
Test [15] concerns MARK1. As to conditions: n = 1.
Test [16] has as its system MARK2. Particulars: concentration: 1 μM, replicates: in singlicate; n = 1.
The test system of test [17] is MARK3. As to conditions: concentration: 1 μM, replicates: in singlicate; n = 1.
The test system of test [18] is MARK4. As to conditions: n = 1.
Test [19] deals with MAST1. As to conditions: concentration: 1 μM, replicates: in singlicate; n = 1.
Test [20] relates to T2, MEK1.
T2 construct: gene MAP2K1
Particulars: concentration: 1 μM, replicates: in singlicate; n = 1.

The mark [21] stands for this setting: concentration: 1 μM, replicates: in singlicate.
[22] abbreviates: concentration: 1 μM,replicates: in singlicate, 1 µM.
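Further: KINOMEscan kinase panel screen.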

As to `Fc1cc(Cl)ccc1Nc1ccnc2cc(I)ccc12` [GW551191], the “%Inh” value in [1] is 14%; in test [2], 0%; in test [3] (setting [21]), 40%; in test [4] (setting [21]) it was 0%; in test [5] (setting [21]), 7%; in [6] (setting [21]), 0%. Further, the “%Inh” value in [7] is listed as 0%; in test [8] (setting [21]), 0%; in test [9], 0%; in test [10] (setting [21]), 0%; in test [11], 28%; in test [12], 0%. Moreover, the “%Inh” value is 19% in test [13] (setting [21]); 0% in [14]; 0% in test [15] (setting [21]); 0% in test [16]; 11% in [17]; 0% in [18] (setting [21]). The “%Inh” value in test [19] and in [20] was 0% throughout.
Turning to `Cc1c(Cn2ccn3c(=O)cc(N4CCOCC4)nc23)cccc1C(F)(F)F` [GSK2289044], the “%Inh” value in test [1] worked out at 22%; in [2], 0%; in [3] (setting [21]) it was 20%; in test [4] (setting [21]), 0%; in test [5] (setting [21]), 15%; in test [6] (setting [21]) it was 7%. Besides, the “%Inh” value in [7] was 0%; in test [8] (setting [21]), 20%; in test [9], 1%; in test [10] (setting [21]) it was 0%; in test [11], 0%; in test [12], 0%. Further, the “%Inh” value is 4% in [13] (setting [21]); 0% in test [14]; 0% in test [15] (setting [21]); 5% in test [16]; 2% in test [17]; 0% in test [18] (setting [21]). For the same compound, the “%Inh” value in test [19] and in test [20] was 0% throughout.
Consider `Cc1cccc(-c2nc(C)cc(Nc3ccncc3)n2)n1` [GSK257997], for which the “%Inh” value in test [1] amounted to 0%; in test [2], 0%; in [3] (setting [21]) it was 16%; in test [4] (setting [21]), 0%; in test [5] (setting [21]), 21%; in test [6] (setting [21]) it was 0%. In addition, the “%Inh” value is listed as 0% in test [7]; 14% in [8] (setting [21]); 0% in [9]; 0% in test [10] (setting [21]); 2% in test [11]; 0% in test [12]. Besides, the “%Inh” value in test [13] (setting [21]) is given as 20%; in test [14], 0%; in test [15] (setting [21]) it was 0%; in test [16], 0%; in test [17] it was 4%; in test [18] (setting [21]), 0%. The “%Inh” value in test [19] and in [20] was 0% each time.
Regarding `CS(=O)(=O)c1ccc(-c2nc3n(c2-c2ccncc2)CCC3)cc1` [SKF-105942], the “%Inh” value stood at 3% in test [1]; 0% in test [2]; 25% in [3] (setting [21]); 0% in test [4] (setting [21]); 0% in test [5] (setting [21]); 3% in test [6] (setting [21]). Further, the “%Inh” value in [7] is 0%; in test [8] (setting [21]), 35%; in test [9], 0%; in test [10] (setting [21]), 2%; in test [11], 0%; in test [12] it was 0%. The “%Inh” value in test [13] (setting [21]) is reported as 36%; in test [14] it was 0%; in [15] (setting [21]), 0%; in test [16], 0%; in test [17] it was 0%; in test [18] (setting [21]) it was 0%. Besides, the “%Inh” value in test [19] and in test [20] was 0% in each case.
In the case of `CSc1nn2c(=O)cc(N3CCOCC3)nc2n1Cc1cccc(C(F)(F)F)c1C` [GSK2363608], the “%Inh” value in test [1] was 0%; in test [2] it was 0%; in test [3] (setting [22]), 24% and 15%; in test [4] (setting [22]), 5% and 0%; in test [5] (setting [22]), 12% and 6%; in test [6] (setting [22]) it was 10% and 13%. The “%Inh” value in test [7] is 0%; in [8] (setting [22]), 18% and 30%; in test [9], 0%; in test [10] (setting [22]), 0% and 10%; in [11], 0%; in test [12], 0%. The “%Inh” value in [13] (setting [22]) is 2% and 27%; in [14], 0%; in [15] (setting [22]), 9% and 0%; in test [16], 0%; in [17], 0%; in test [18] (setting [22]), 15% and 0%. Besides, the “%Inh” value in [19] and in [20] was 0% each time.
For `Cc1cccc(-c2nc(Nc3cccc(C(N)=O)c3)c3ccccc3n2)n1` [GW876019], the “%Inh” value in test [1] stood at 0%; in test [2], 0%; in test [3] (setting [21]), 0%; in test [4] (setting [21]), 0%; in [5] (setting [21]) it was 3%; in test [6] (setting [21]), 0%. Besides, the “%Inh” value in test [7] is on record as 26%; in [8] (setting [21]), 0%; in test [9], 0%; in test [10] (setting [21]), 0%; in [11], 0%; in test [12], 0%. Further, the “%Inh” value in test [13] (setting [21]) turned out to be 0%; in test [14], 0%; in [15] (setting [21]), 0%; in test [16], 0%; in test [17], 45%; in [18] (setting [21]) it was 0%. Also, the “%Inh” value in [19] is recorded as 11%; in test [20], 97.2%.
Regarding `CC(=O)Nc1nc2cnc(Nc3cc(NC(=O)c4cccc(CCC#N)c4)ccc3C)nc2s1`, the “%Inh” value in test [1] is listed as 25%; in test [2], 24%; in test [3] (setting [21]), 0%; in test [4] (setting [21]), 8%; in test [5] (setting [21]), 0%; in test [6] (setting [21]), 0%. Also, the “%Inh” value in test [7] was 20%; in [8] (setting [21]) it was 0%; in test [9] it was 0%; in [10] (setting [21]) it was 0%; in [11] it was 0%; in [12] it was 0%. Also, the “%Inh” value in test [13] (setting [21]) was determined as 11%; in test [14] it was 3%; in [15] (setting [21]), 14%; in [16] it was 0%; in [17], 0%; in [18] (setting [21]), 12%. Also, the “%Inh” value in test [19] and in test [20] was 0% each time.
Regarding `Cc1ccc(-c2cc(-c3c[nH]nc3-c3ccccn3)ccn2)cc1` [GW684088], the “%Inh” value in test [1] is on record as 1%; in [2], 44%; in test [3] (setting [21]), 0%; in test [4] (setting [21]) it was 0%; in test [5] (setting [21]), 9%; in test [6] (setting [21]), 0%. In addition, the “%Inh” value in test [7] was 0%; in [8] (setting [21]), 4%; in [9], 0%; in test [10] (setting [21]), 0%; in test [11], 58%; in [12], 0%. The “%Inh” value is given as 0% in [13] (setting [21]); 0% in test [14]; 0% in test [15] (setting [21]); 14% in test [16]; 0% in test [17]; 4% in test [18] (setting [21]). In addition, the “%Inh” value in [19] is listed as 64%; in test [20] it was 9%.
In the case of `CC1=C(C(=O)Nc2cc3cn[nH]c3cc2F)C(c2ccc(C(F)(F)F)cc2)CC(=O)N1` (stereo not drawn) [GSK429286], the “%Inh” value was found to be 0% in test [1]; 0% in test [2]; 0% in [3] (setting [21]); 16% in [4] (setting [21]); 30% in test [5] (setting [21]); 3% in test [6] (setting [21]). Moreover, the “%Inh” value in [7] was 0%; in test [8] (setting [21]), 0%; in test [9], 0%; in [10] (setting [21]) it was 0%; in test [11], 59%; in [12], 75%. For the same compound, the “%Inh” value in [13] (setting [21]) is reported as 21%; in [14], 0%; in [15] (setting [21]), 0%; in [16], 0%; in [17], 0%; in test [18] (setting [21]) it was 0%. Further, the “%Inh” value in test [19] and in [20] was 0% each time.
